Source: PubChem BioAssay AID2521 (Sanford-Burnham Center for Chemical Genomics, 2010)
About 1,100 (0.33%) of roughly 330,000 compounds were called active.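 How the source made its calls: active means inhibition above about 40% at 20 µM (limit read from the data); inactive means the rest.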 Shown is part of a subset that was picked to be rich in actives.

What follows are compounds tested against Apelin receptor (Homo sapiens) (UniProt P35414) (assay: blockade of apelin-induced APJ beta-arrestin recruitment – CHO-K1 cells, beta-arrestin complementation, luminescence, primary screen (AID 2521;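 further: cells challenged with 10 nM apelin-13 agonist together with compound; plate controls were apelin-13 plus DMSO wells for no effect and DMSO wells lacking apelin-13 for full effect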)). Settings: at 20 µM, stronger effect = higher value.
Apelin receptor (Homo sapiens), sequence (P35414 whole entry, looked up): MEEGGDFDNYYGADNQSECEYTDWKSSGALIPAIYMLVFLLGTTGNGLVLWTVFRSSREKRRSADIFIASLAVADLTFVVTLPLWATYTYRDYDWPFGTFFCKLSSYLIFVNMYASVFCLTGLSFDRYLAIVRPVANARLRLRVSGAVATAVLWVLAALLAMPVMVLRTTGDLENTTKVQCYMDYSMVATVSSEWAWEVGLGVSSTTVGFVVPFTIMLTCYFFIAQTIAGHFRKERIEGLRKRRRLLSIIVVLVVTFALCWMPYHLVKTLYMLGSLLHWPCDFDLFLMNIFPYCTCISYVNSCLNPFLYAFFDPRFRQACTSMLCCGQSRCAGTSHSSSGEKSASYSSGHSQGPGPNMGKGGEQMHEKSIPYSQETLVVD
With CCOC(=O)c1c(N)n(Cc2ccccc2)c2nc3ccccc3nc12 the inhibition was 42.7% (active). With COc1ccc(Br)cc1CNCCc1cccc(Cl)c1 the inhibition was 17.7% (inactive). In the case of CC/C(=N\NC(=O)c1ccccc1O)c1c(O)n(Cc2ccccc2)c(=O)[nH]c1=O, the inhibition is reported as -28% (inactive). With C=CC12CN(C)[C@@H]3C4CO[C@H](C[C@H]41)[C@]1(C(=O)Nc4ccccc41)[C@@H]32 (stereo not given in full) the inhibition was -19.7% (inactive). In the case of COc1cc(Cn2c(N)c(C(=O)NCc3ccco3)c3nc4ccccc4nc32)cc(OC)c1OC, the inhibition is reported as 34% (inactive).
